# ± gives the standard deviation of the averaged measurements.
# Assays:
# Assay in all cases: promoter activity interaction Z-score (Lux/OD deviation from empty-vector control); higher = stronger promoter induction by the compound
# [1] = test system: E. coli BW25113 acrABp lux reporter
# In short: (§1)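 E. coli BW25113 (wild type or marA, soxS or rob deletion) carrying low-copy luxCDABE promoter reporters grew in 40 µl LB Lennox in 384-well plates at 37°C. Each compound was tested at four 1:2 dilutions in biological duplicates. OD600 and luminescence were read every 30 min for 12 h. Areas were taken over 0–8 h (wild type) or 1–9 h (mutants), and wells below 10% of median growth area were removed. The score is the Z-transformed residual of growth-normalised luminescence fitted against the empty-vector control.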
# [2] = test system: E. coli BW25113 marRABp lux reporter
# In short: as §1
# [3] = test system: E. coli BW25113 micFp lux reporter
# In short: as §1
# [4] = test system: E. coli BW25113 ompFp lux reporter
# In short: as §1
# [5] = test system: E. coli BW25113 robp lux reporter
# In short: as §1
# [6] = test system: E. coli BW25113 soxSp lux reporter
# In short: as §1
# [7] = test system: E. coli BW25113 tolCp lux reporter
# In short: as §1
# [8] = 0.12 µg/ml, genetic background: wild type
# [9] = 0.12 µg/ml, genetic background: ΔmarA
# [10] = 0.12 µg/ml, genetic background: Δrob
# [11] = 0.12 µg/ml, genetic background: ΔsoxS
# [12] = 0.24 µg/ml, genetic background: wild type
# [13] = 0.24 µg/ml, genetic background: ΔmarA
# [14] = 0.24 µg/ml, genetic background: Δrob
# [15] = 0.24 µg/ml, genetic background: ΔsoxS
# [16] = 0.48 µg/ml, genetic background: wild type
# [17] = 0.48 µg/ml, genetic background: ΔmarA
# [18] = 0.48 µg/ml, genetic background: Δrob
# [19] = 0.48 µg/ml, genetic background: ΔsoxS
# [20] = 1 µg/ml, genetic background: wild type
# [21] = 1 µg/ml, genetic background: ΔmarA
# [22] = 1 µg/ml, genetic background: ΔsoxS
smiles,measurement,setting,value
O=C(N[C@H](CO)[C@H](O)c1ccc([N+](=O)[O-])cc1)C(Cl)Cl [Chloramphenicol],promoter activity interaction Z-score,[1]; [8],0.22 ± 0.098
same,promoter activity interaction Z-score,[1]; [9],-0.0897 ± 1
same,promoter activity interaction Z-score,[1]; [10],0.368 ± 0.066
same,promoter activity interaction Z-score,[1]; [11],0.272 ± 0.11
same,promoter activity interaction Z-score,[1]; [12],0.636 ± 0.41
same,promoter activity interaction Z-score,[1]; [13],-0.23 ± 0.65
same,promoter activity interaction Z-score,[1]; [14],0.312 ± 0.071
same,promoter activity interaction Z-score,[1]; [15],0.433 ± 0.24
same,promoter activity interaction Z-score,[1]; [16],1.1 ± 0.056
same,promoter activity interaction Z-score,[1]; [17],-0.541 ± 0.59
same,promoter activity interaction Z-score,[1]; [18],0.7917 ± 0.0062
same,promoter activity interaction Z-score,[1]; [19],1.11 ± 0.52
same,promoter activity interaction Z-score,[1]; [20],1.46 ± 0.021
same,promoter activity interaction Z-score,[1]; [21],-1.09 ± 0.82
same,promoter activity interaction Z-score,[1]; [22],0.0905
same,promoter activity interaction Z-score,[2]; [8],0.131 ± 0.36
same,promoter activity interaction Z-score,[2]; [9],0.172 ± 0.061
same,promoter activity interaction Z-score,[2]; [10],0.31 ± 0.053
same,promoter activity interaction Z-score,[2]; [11],0.215 ± 0.0078
same,promoter activity interaction Z-score,[2]; [12],0.735 ± 0.19
same,promoter activity interaction Z-score,[2]; [13],0.695 ± 0.4
same,promoter activity interaction Z-score,[2]; [14],0.342 ± 0.21
same,promoter activity interaction Z-score,[2]; [15],0.497 ± 0.14
same,promoter activity interaction Z-score,[2]; [16],1.43 ± 0.31
same,promoter activity interaction Z-score,[2]; [17],1.26 ± 0.45
same,promoter activity interaction Z-score,[2]; [18],0.873 ± 0.55
same,promoter activity interaction Z-score,[2]; [19],1.19 ± 0.34
same,promoter activity interaction Z-score,[2]; [20],0.553 ± 0.19
same,promoter activity interaction Z-score,[2]; [21],-0.609 ± 0.26
same,promoter activity interaction Z-score,[2]; [22],1.31 ± 0.5
same,promoter activity interaction Z-score,[3]; [8],-0.122 ± 0.054
same,promoter activity interaction Z-score,[3]; [9],-0.0498 ± 0.071
same,promoter activity interaction Z-score,[3]; [10],-0.238 ± 0.013
same,promoter activity interaction Z-score,[3]; [11],0.0558 ± 0.064
same,promoter activity interaction Z-score,[3]; [12],0.0837 ± 0.14
same,promoter activity interaction Z-score,[3]; [13],-0.057 ± 0.033
same,promoter activity interaction Z-score,[3]; [14],-0.128 ± 0.036
same,promoter activity interaction Z-score,[3]; [15],-0.0814 ± 0.0056
same,promoter activity interaction Z-score,[3]; [16],-0.548 ± 0.11
same,promoter activity interaction Z-score,[3]; [17],-0.166 ± 0.013
same,promoter activity interaction Z-score,[3]; [18],0.103 ± 0.18
same,promoter activity interaction Z-score,[3]; [19],0.183 ± 0.15
same,promoter activity interaction Z-score,[3]; [20],-1.17 ± 0.016
same,promoter activity interaction Z-score,[3]; [21],-0.119 ± 0.29
same,promoter activity interaction Z-score,[3]; [22],-0.534
same,promoter activity interaction Z-score,[4]; [8],0.809 ± 0.57
same,promoter activity interaction Z-score,[4]; [9],0.473 ± 0.32
same,promoter activity interaction Z-score,[4]; [10],0.576 ± 0.47
same,promoter activity interaction Z-score,[4]; [11],1.1 ± 0.088
same,promoter activity interaction Z-score,[4]; [12],1.81 ± 0.86
same,promoter activity interaction Z-score,[4]; [13],1.78 ± 0.49
same,promoter activity interaction Z-score,[4]; [14],1.2 ± 0.46
same,promoter activity interaction Z-score,[4]; [15],1.55 ± 0.91
same,promoter activity interaction Z-score,[4]; [16],0.1844 ± 0.0012
same,promoter activity interaction Z-score,[4]; [17],1.34 ± 0.83
same,promoter activity interaction Z-score,[4]; [18],0.797 ± 0.094
same,promoter activity interaction Z-score,[4]; [19],1.6 ± 0.38
same,promoter activity interaction Z-score,[4]; [20],-1.42 ± 0.36
same,promoter activity interaction Z-score,[4]; [21],-1.37 ± 0.11
same,promoter activity interaction Z-score,[4]; [22],-0.525
same,promoter activity interaction Z-score,[5]; [8],-0.00573 ± 0.3
same,promoter activity interaction Z-score,[5]; [9],-0.626 ± 0.41
same,promoter activity interaction Z-score,[5]; [10],-0.328 ± 0.36
same,promoter activity interaction Z-score,[5]; [11],0.732 ± 0.14
same,promoter activity interaction Z-score,[5]; [12],-0.692 ± 0.34
same,promoter activity interaction Z-score,[5]; [13],-0.0133 ± 0.15
same,promoter activity interaction Z-score,[5]; [14],-0.61 ± 0.2
same,promoter activity interaction Z-score,[5]; [15],-0.218 ± 0.31
same,promoter activity interaction Z-score,[5]; [16],-1.41 ± 0.4
same,promoter activity interaction Z-score,[5]; [17],-0.957 ± 0.41
same,promoter activity interaction Z-score,[5]; [18],-1.44 ± 0.12
same,promoter activity interaction Z-score,[5]; [19],-1.17 ± 0.88
same,promoter activity interaction Z-score,[5]; [20],-2.19 ± 0.21
same,promoter activity interaction Z-score,[5]; [21],-1.15 ± 0.94
same,promoter activity interaction Z-score,[6]; [8],-0.0492 ± 0.039
same,promoter activity interaction Z-score,[6]; [9],0.159 ± 0.13
same,promoter activity interaction Z-score,[6]; [10],0.217 ± 0.045
same,promoter activity interaction Z-score,[6]; [11],0.238 ± 0.14
same,promoter activity interaction Z-score,[6]; [12],0.299 ± 0.018
same,promoter activity interaction Z-score,[6]; [13],0.529 ± 0.11
same,promoter activity interaction Z-score,[6]; [14],0.189 ± 0.096
same,promoter activity interaction Z-score,[6]; [15],0.422 ± 0.29
same,promoter activity interaction Z-score,[6]; [16],0.645 ± 0.3
same,promoter activity interaction Z-score,[6]; [17],0.914 ± 0.026
same,promoter activity interaction Z-score,[6]; [18],0.721 ± 0.017
same,promoter activity interaction Z-score,[6]; [19],1.45 ± 1.5
same,promoter activity interaction Z-score,[6]; [20],1.67 ± 0.091
same,promoter activity interaction Z-score,[6]; [21],2.38 ± 0.034
same,promoter activity interaction Z-score,[6]; [22],1.71 ± 1.7
same,promoter activity interaction Z-score,[7]; [8],0.142 ± 1.1
same,promoter activity interaction Z-score,[7]; [9],-0.0323 ± 0.44
same,promoter activity interaction Z-score,[7]; [10],0.149 ± 0.77
same,promoter activity interaction Z-score,[7]; [11],-0.831 ± 0.55
same,promoter activity interaction Z-score,[7]; [12],0.339 ± 0.15
same,promoter activity interaction Z-score,[7]; [13],0.367 ± 0.84
same,promoter activity interaction Z-score,[7]; [14],-0.202 ± 1.4
same,promoter activity interaction Z-score,[7]; [15],0.0632 ± 1
same,promoter activity interaction Z-score,[7]; [16],0.356 ± 1.2
same,promoter activity interaction Z-score,[7]; [17],0.168 ± 0.82
same,promoter activity interaction Z-score,[7]; [18],-0.0545 ± 0.19
same,promoter activity interaction Z-score,[7]; [19],2.03 ± 0.53
same,promoter activity interaction Z-score,[7]; [20],-0.0529 ± 0.35
same,promoter activity interaction Z-score,[7]; [21],-0.256 ± 0.82
same,promoter activity interaction Z-score,[7]; [22],1.66 ± 0.93

# Reference: the supplement of paper PMC12282887
